# Anthrax LF prot: anthrax lethal factor protease inhibition. P15917. multiplex microsphere protease cleavage assay, LF. inhibition, % at 10 µM. 360,000 compounds, 0.12% hits. AID 588501; note: plate controls were buffer without enzyme for full effect and enzyme alone for no effect
# CCHF vOTU inh: CCHFV vOTU protease inhibition; Pep-AMC fluorescence; inhibition, % at 11.5 µM; 370,000 compounds, 0.55% hits; AID 651958; in the data active = inhibition above about 30%; note: 0% = vehicle wells with enzyme and 100% = no enzyme wells
# Autofluor counter: counter-screen for toxin protease inhibitors: compound fluorescence | compound autofluorescence counterscreen, microsphere flow cytometry; hits give high values | fluorescence intensity (concentration not given with the values) | 360,000 compounds, 3.1% hits | AID 624483; in the data active = fluorescence intensity above about 16000; inconclusive = no clear call, values can overlap the other calls
# BoNT A protease: blocks Botulinum neurotoxin A light chain protease; multiplex microsphere protease substrate cleavage, flow cytometry; inhibition, % at 10 µM; 360,000 compounds, 0.17% hits; note: plate controls were buffer without enzyme for full effect and enzyme alone for no effect
# BoNT F protease: BoNT F light chain protease inhibition; Multiplex microsphere protease cleavage assay, flow cytometry; inhibition, % at 10 µM; 360,000 compounds, 0.22% hits; AID 588497; in the data active = inhibition above about 35%, passing the limit was not always enough; inconclusive = no clear call, values can overlap the other calls; note: plate controls were buffer without enzyme for full effect and enzyme alone for no effect
# 3CLpro inhibitor: SARS-CoV 3CLpro protease inhibition | P0C6X7 | inhibition, % at 6 µM | AID 1706 | recombinant SARS-CoV 3CLpro, quenched FRET peptide cleavage | 290,000 compounds, 0.14% hits; in the data active = inhibition above about 12%
# * = called active by the depositor; ? = inconclusive; . = no result given. Shown are actives, neighbours in structure and some others; about 3.9% of the full set was active somewhere. Cut-off read from the data, not from the text of the source, unless noted: active = inhibition above about 30%; inconclusive = no clear call, values can overlap the other calls; inactive = below that.
SMILES,Anthrax LF prot,CCHF vOTU inh,Autofluor counter,BoNT A protease,BoNT F protease,3CLpro inhibitor
CSCCC(NC(=O)c1ccco1)C(=O)OCc1cc([N+](=O)[O-])cc2c1OCOC2 (centres undefined),-2.6,3.7,4163,-1.1,0.5,5.1
O=C(CSc1cccc(C(F)(F)F)c1)Nc1ccc(Cl)cc1Cl,-0.2,11.0,19968*,?,-2.0,-2.3
NC(=O)Cn1c(=O)n(CCc2ccccc2)c(=O)c2c3c(sc21)CCCC3,-3.3,-1.2,16478*,-1.1,-5.2,-0.3
C[C@@H](CCCCC1(C)OCCO1)CCC(=O)N(c1ccccc1)c1ccccc1,.,15.8,.,.,.,.
Cn1c(SCC(=O)OC2CCCCC2)nnc1-c1ccc2c(c1)OCO2,1.7,-6.0,21547*,2.1,3.2,-7.8
CCO[C@H]1OC(C(=O)NCc2ccccc2)=C[C@@H](c2ccc(C(F)(F)F)cc2)[C@@H]1CCCO,-7.8,19.1,3963,0.0,-5.3,0.8
COc1ccc(-c2[nH]nc3c2C(c2ccccc2OC(=O)N2CCOCC2)C(C#N)=C(N)O3)cc1 (centres undefined),-0.9,9.1,20595*,0.4,0.1,3.2
O=C(CN1C(=O)NC2(CCCC2)C1=O)N1CCc2ccccc2C1,-0.6,10.8,2161,0.9,1.9,1.8
Cc1ccc(S(=O)(=O)NCCCCCC(=O)Nc2ccccc2)cc1,-1.9,-1.7,2059,-0.1,-0.4,0.7
Cc1ccc(CSCCNC(=O)/C=C/c2ccc(Cl)cc2)cc1,0.6,0.5,21860*,1.9,2.6,2.0
COC(=O)c1ccc(Cl)c(NC(=O)CN2CCN(C)CC2)c1,-4.2,1.7,23083*,?,-3.3,1.8
COC(=O)COC(=O)CC(CC(N)=O)c1ccccc1 (centres undefined),-0.7,-0.6,22984*,1.0,1.4,1.7
CCNS(=O)(=O)c1ccc2c(c1)n(C)c(=O)n2C,1.1,4.6,22262*,3.6,2.3,-2.4
CCS(=O)(=O)Nc1cccc(C2=NN(S(C)(=O)=O)C(c3ccccc3)C2)c1 (centres undefined),0.2,-18.8,7796,-0.8,8.2,3.1
CC1CN/C(=C\C(=O)c2ccc(Cl)cc2)C(=O)N1 (centres undefined),-5.3,4.9,24766*,?,-8.9,1.6
O=C(NCC1CCCCC1)c1ccco1,0.5,-4.0,22013*,?,-4.4,3.6
CCCOc1ccc(-c2nnc(-c3ccco3)o2)cc1,0.9,10.8,21565*,0.5,1.2,4.7
CCN(CC)CCNC(=O)c1ccc(NC(=O)Cc2ccsc2)cc1,2.8,9.3,6089,-0.1,0.3,1.0
CSc1ncnc2c1ncn2CCCNCc1cccc2ccccc12,-0.6,-4.9,3691,-0.5,-4.4,.
CC1(C(=O)CSc2nc3ccccc3s2)CCC(=O)O1 (centres undefined),0.2,1.3,2988,0.6,3.1,7.3
C/C(=N\O)c1ccc(N2C(=O)C3CC=C(Cl)CC3C2=O)cc1 (centres undefined),-3.3,-8.6,16899*,-1.6,-4.0,-0.9
CN(C)[C@@H]1CCN(c2ccc3c(c2)O[C@@H]2CCN(C2)S3(=O)=O)C1,.,-7.5,.,.,.,.
O=C(Nc1ccc(-c2nc3ccccc3o2)cc1)c1cc(-n2cnnc2)ccc1Cl,-1.1,-1.7,23846*,0.0,-1.7,0.8
O=C(Nc1nccs1)C(c1ccccc1)N1CCCC1 (centres undefined),-4.7,2.9,3776,0.4,-1.4,2.8
Cc1nc2ccc(S(=O)(=O)NCC(=O)NCc3ccc(F)cc3)cc2s1,.,-3.3,.,.,.,.
SMILES,Anthrax LF prot,CCHF vOTU inh,Autofluor counter,BoNT A protease,BoNT F protease,3CLpro inhibitor
CC[C@@]1(C(=O)OC)N[C@H](CN(C)S(=O)(=O)c2ccc(C(C)(C)C)cc2)[C@@H]2C(=O)N(Cc3ccccc3)C(=O)[C@@H]21,-0.4,-2.8,3018,-0.3,-3.0,.
CCc1cccc(NC(=O)CCc2nc(-c3cccs3)no2)c1,-3.7,-2.3,5753,0.3,-8.7,-5.7
Cc1sc2ncn(CC(=O)NCCCC(=O)N3CCN(Cc4ccc5c(c4)OCO5)CC3)c(=O)c2c1C,-6.1,-6.2,5476,-0.8,0.9,2.1
CCCCC(=O)NC(=S)NNC(=O)c1ccc(OC)cc1,-1.4,-8.6,4233,-1.4,-0.6,1.2
O=C(NCc1cccnc1)Nc1cccc(Cl)c1,0.1,-15.4,3734,0.5,-5.9,-1.5
Cc1ccc(S(=O)(=O)CCC(=O)OCC(=O)N2CC(=O)Nc3ccccc32)cc1,-5.9,-0.8,22432*,-0.9,-3.3,1.8
CCOc1cccc2sc(=NC(=O)c3ccc(S(=O)(=O)N4CCOCC4)cc3)n(C)c12,0.1,-6.2,22851*,2.7,2.6,-3.3
S=c1[nH]ncn1/N=C/c1cccc(Oc2ccccc2)c1,0.3,12.8,4208,1.6,8.0,7.1
N#C/C(=C\c1ccccc1)C(=O)NC1CC1,-2.9,-12.5,3093,-1.1,7.8,-0.7
Cc1cc(C)c(C)c(S(=O)(=O)N2CCC(C(=O)OCC(=O)N3c4ccccc4NC(=O)C3(C)C)CC2)c1C,-2.4,17.1,24651*,-1.7,-3.6,8.5
C=CCn1c(C)cc(C(=O)CSc2nc3ccccc3[nH]2)c1C,-3.1,-3.8,23335*,?,0.8,-0.5
CCC(C)NC(=O)CN(c1cc(C)cc(C)c1)S(=O)(=O)c1c(C)[nH]c(=O)[nH]c1=O (centres undefined),2.4,-2.4,4234,-0.4,0.3,3.1
CCOC(=O)C1CCCN(C(=O)c2ccco2)C1 (centres undefined),2.7,2.8,23110*,0.9,-1.4,-3.1
Cc1ccc(-n2sc3ccccc3c2=O)cc1S(=O)(=O)N1CCCCC1,2.1,5.3,3545,32.5*,10.5,11.0
Cn1c(NC(=O)c2ccccc2)c(-c2ccccn2)c(=O)c2ccccc21,2.8,3.3,20450*,-0.7,0.6,-3.0
Cc1ccsc1C1Nc2ccc3ncccc3c2C2=C1C(=O)CC(C)(C)C2 (centres undefined),0.3,-0.7,16347*,?,-0.9,5.1
COc1ccccc1/C=N/n1c(C)nnc1-n1nc(C)cc1C,-2.5,-16.5,9769,0.3,-0.4,-3.7
COc1ccc(C(=O)CSc2nnc(CN3CCCCC3)n2-c2ccc(F)cc2)cc1OC,1.6,-10.9,2073,-0.5,-28.0,-4.2
CC1CC2(CC(C)(C(=O)CSc3nc4ccccc4s3)OC2=O)C(=O)O1 (centres undefined),0.3,-5.4,23789*,-2.6,-3.0,-4.1
OCCN(Cc1ccccc1)Cc1ccc(F)c(F)c1,-0.2,.,20266*,1.2,3.2,-3.9
CN(C)S(=O)(=O)c1ccc(/C(O)=C2/C(=O)C(=O)N(Cc3cccnc3)C2c2ccncc2)cc1 (centres undefined),-2.9,1.8,17829*,-3.3,-6.7,-1.6
Cc1cc(=O)[nH]c(SCC(=O)Nc2ccccc2C#N)c1C#N,-1.3,-5.2,21510*,3.0,5.9,3.6
CCOC(=O)c1cc(S(=O)(=O)N(C)Cc2ccccc2)cn1C,-0.7,13.7,4789,1.2,-0.8,0.0
CC(NC(=O)Nc1ccc(Cl)cc1)C1CCCO1 (centres undefined),0.1,9.5,2068,0.1,-2.9,5.5
NC(=O)C1CCN(CC(=O)Nc2cccnc2Cl)CC1,-2.2,-0.4,4501,-0.4,-2.6,-1.3
Cc1ccc(CNC(=O)C2CCCN(c3nc4ccccc4o3)C2)cc1 (centres undefined),-4.8,-3.7,4531,-1.3,-8.0,-0.9
COc1ccc(OC)c(C(C)NC(C)=O)c1 (centres undefined),-3.4,-6.4,18227*,-4.5,-5.3,-0.6
COc1cccc(OCc2cc(C(=O)N(C)C3CC(C)(C)NC(C)(C)C3)no2)c1,-0.5,-6.3,5047,0.1,-0.9,4.5
